# The list is not random: actives were taken first. Their share in the collection is about 1.3%.
# Vif-A3F inh – inhibitors of Vif-A3F interaction | HeLa A3F-eYFP + Vif (tagged APOBEC3F with the HIV-1 protein that degrades it), YFP fluorescence increase | Potency, µM (series often up to 46.1 µM), for the others: top-dose activity, negative = active | 390,000 compounds, 0.2% hits | AID 602313; note: potency is the fitted concentration of half-maximal effect; % of control where 0% means no effect; nearly all actives have a fitted effect of over 65% in size
#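 Fluorescence increase (Ex 488/Em 500-530) after overnight compound treatment at 37 deg C flags inhibition of Vif-driven A3F-eYFP loss in stable HeLa A3F-eYFP/Vif cells seeded overnight beforehand.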
# ALOX12 inh – blocks human arachidonate 12S-lipoxygenase | Potency, µM (doses to about 108 µM), inactives show at the highest dose activity change, negative = inhibition, hits mostly inhibitors | purified 12hLO, xylenol orange hydroperoxide absorbance | P18054 | 580,000 compounds, 1.1% hits; note: potency is the fitted concentration of half-maximal effect; % is set by controls: 0 for no effect and ±100 for the full control effect
#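 Purified human 12hLO at 150 nM in 25 mM Hepes, 0.01% Triton X-100, pH 7.0, preincubated 15 min at room temperature with compound. Reaction started with 40 uM arachidonic acid, 30 min at room temperature. Hydroperoxide measured by Fe-xylenol orange, 573/405 nm absorbance ratio.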
# TRPML1 inh – inhibitors of human TRPML1 channel. TRPML1-inducible cells, Ca2+ dye fluorescence, FDSS; active compounds read low; inhibition of EC80 agonist-evoked calcium signal. 390,000 compounds, 0.02% hits. activity change, negative = inhibition, % (no concentration beside the values); in the data active = activity change below about -50%; inconclusive = between about -30% and that limit;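 note: stimulus is agonist 54-4 at its EC80 concentration; % is set by controls: 0 for no effect and ±100 for the full control effect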
# Target sequence (Q9GZU1 whole entry, looked up): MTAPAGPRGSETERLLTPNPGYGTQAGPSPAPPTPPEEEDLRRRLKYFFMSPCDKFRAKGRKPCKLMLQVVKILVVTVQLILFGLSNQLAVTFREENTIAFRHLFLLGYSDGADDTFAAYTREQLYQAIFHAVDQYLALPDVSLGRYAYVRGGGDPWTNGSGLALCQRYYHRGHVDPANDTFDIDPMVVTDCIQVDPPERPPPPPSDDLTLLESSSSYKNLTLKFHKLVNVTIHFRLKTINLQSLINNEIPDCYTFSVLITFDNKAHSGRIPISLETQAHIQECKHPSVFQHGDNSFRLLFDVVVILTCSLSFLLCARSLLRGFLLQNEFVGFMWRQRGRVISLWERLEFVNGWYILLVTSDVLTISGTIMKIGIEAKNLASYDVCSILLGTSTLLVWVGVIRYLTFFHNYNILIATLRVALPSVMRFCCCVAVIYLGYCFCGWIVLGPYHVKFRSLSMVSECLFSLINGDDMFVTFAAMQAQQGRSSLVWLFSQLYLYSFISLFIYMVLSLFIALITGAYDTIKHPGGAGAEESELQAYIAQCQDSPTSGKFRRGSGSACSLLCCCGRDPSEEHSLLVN
#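 Tet-induced TRPML1-DL cells loaded with Ca8 no-wash calcium dye were read kinetically on FDSS. Compound addition was followed by EC80 agonist 54-4 (4 uM final); inhibition was read over 110 s.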
# Glioma ERSR ind – ER stress response induction in glioma. U87-MG GRP78 promoter luciferase reporter, 16 h. Potency, µM, for the others: top-dose activation, most hits filed as activators. 420,000 compounds, 0.02% hits. AID 602332; note: potency is the fitted concentration of half-maximal effect; series mostly up to about 76 µM; % of control where 0% means no effect; nearly all actives have a fitted effect of over 35% in size
#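 Stably transfected U87-MG glioma cells carrying a GRP78-based luciferase sensor; 16 h compound incubation. Luminescence end-point read 10 min after Bright-Glo addition at room temperature.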
# Vif-APOBEC3G blk – Vif-A3G binding inhibition; Q9HC16; HeLa A3G-eYFP + Vif (tagged APOBEC3G with the HIV-1 protein that degrades it), YFP fluorescence, overnight; Potency, µM (top dose mostly 46.1 µM), for inactives: top-dose activity, negative = active, most hits filed as inhibitors; 410,000 compounds, 0.076% hits; note: potency is the fitted concentration of half-maximal effect; % is set by controls: 0 for no effect and ±100 for the full control effect; nearly all actives have a fitted effect of over 60% in size
#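 Read-out is eYFP fluorescence (Ex 488/Em 500-530) from Vif-expressing HeLa A3G-eYFP cells; more signal means A3G escaped Vif-mediated degradation. Cells plated overnight, compound pinned in, incubated overnight at 37 deg C.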
# TRPML1 agonist – agonists of human TRPML1 channel; TRPML1-expressing cells, Ca2+ dye fluorescence, FDSS; Q9GZU1; activation, % (test concentration not listed); AID 624414; 410,000 compounds, 0.12% hits; in the data active = activation above about 50%; inconclusive = mostly about 30% to 49%; note: 0% is about no effect
#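 Cells: TRPML1-DL, 1X Tet inducer, ~16 h at 37 degrees C/5% CO2. Dye: ABD Ca8 no-wash + quencher, 45-90 min RT. Read: 10 s baseline, compound add, 110 s agonist phase; 54-4 EC80 (4uM final), 110 s antagonist phase.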
# Active calls of the source: *; ? = inconclusive; . = no result shown; ! = not active in a repeat; [ ] = remark or other dose. Unless noted, calls come from the whole dose curve; as a rule, active = well fitted curve in the direction sought with a large enough effect; inconclusive = small, poorly fitted or top-dose-only effect, or another doubt; inactive = no such curve, though single readings can be large; an effect the other way counts as inactive or inconclusive.
SMILES,Vif-A3F inh,ALOX12 inh,TRPML1 inh,Glioma ERSR ind,Vif-APOBEC3G blk,TRPML1 agonist
Cc1cccc(OCCCC(=O)Nc2ccc(S(N)(=O)=O)cc2)c1,-7.7%,6.8%,5.7,1.7%,-0.5%,-0.7
O=C(C1=C(O)C(=O)N(CCN2CCOCC2)C1c1cccs1)c1cc2ccccc2o1 (stereo not drawn),-9.7%,7.08µM*,11.8,7.3%,-6.0%,0.7
O=C(OCC(=O)N1CCCC1)c1cc2ccccc2[nH]1,.,21.2%,.,.,.,.
CCN1/C(=C/c2ccc3cc(C)ccc3[n+]2CC)Sc2ccccc21,-172.0%,44.7µM*,-6.4,-11.0%,-7.8%,?
CCN1CCN(C2=CC3=CC(=C(C#N)C#N)CCC3CC2)CC1 (stereo not drawn),?,.,-7.3,-3.0%,9.0%,95.6*
Clc1ccccc1N1CCN(Cc2ccco2)CC1,6.6%,1.6%,-11.0,-2.3%,0.8%,-0.4
O=C(/C=C/C(=O)c1ccc(Cl)cc1)c1ccccc1,.,2.51µM*,.,.,.,.
CCc1ccc(S(=O)(=O)Nc2ccc3nc(N4CCN(CCC#N)CC4)cc(C(=O)O)c3c2)cc1,.,11.2µM*,.,.,.,.
O=C(O)c1ccccc1NS(=O)(=O)c1ccc(NNC(=S)Nc2ccc(OC(F)F)cc2)c([N+](=O)[O-])c1,14.2%,3.55µM*,9.0,-5.4%,0.0%,1.8
COCCNc1nc(-c2ccc(Cl)cc2C)c2sccc2n1,.,?,.,-1.2%,-1.0%,-0.1
CSC1CCCCC1(O)CSc1nc2c(cc1C#N)CCCC2 (stereo not drawn),-12.2%,7.08µM*,-9.1,-5.3%,-6.4%,-0.5
c1cc(SC2CCCCC2)cc(-c2nc3cnccn3c2NC2CCCCC2)c1,25.1µM*,-18.9%,83.2,-10.3%,?,0.8
NC(=O)c1ccsc1NS(=O)(=O)c1ccc([N+](=O)[O-])cc1,.,14.1µM*,.,.,.,.
C=CCNC(=S)NC(=O)c1ccc(C)c(Br)c1,-12.3%,35.5µM*,.,2.9%,0.8%,.
Cc1csc(/C(C#N)=C\C2=Cc3cc(Cl)ccc3OC2)n1,.,50.1µM*,.,.,.,.
Cc1cc2cc(C#N)c(SCC(=O)Nc3nonc3C)nc2cc1C,10µM*,8.2%,-15.3,1.4%,?,5.4
COc1ccc2c(c1)CC/C(=C\c1ccc(Br)o1)C2=O,.,22.4µM*,.,.,.,.
CCN(c1ccc(NC(=O)[C@H](Cc2ccccc2)NC(=O)c2cccs2)cc1)C(C)C,.,-27.7%,.,.,.,.
O=S(=O)(NC[C@H]1Cn2c(-c3ccc(F)cc3)cnc2CO1)c1ccc(Cl)cc1,.,50.1µM*,.,.,.,.
COc1ccc2cc(C#N)c(SCC(=O)Nc3nonc3C)nc2c1,-7.7%,-6.1%,-7.9,1.6%,-0.8%,2.4
CCOc1ccc(CNC(=S)N/N=C/c2ccc(OC)c(OC)c2)cc1,-6.1%,14.1µM*,71.4,0.5%,-2.0%,4.2
CC1=C[C@@H](CN2CCN(c3cnccn3)CC2)[C@H](C(C)C)C[C@H]1Cc1nnc(-c2ccccc2)o1,.,-2.7%,.,.,.,.
CC(=O)c1ccc(NC(=O)CN2CCN(CC(=O)Nc3ccc(C(C)=O)cc3)CC2)cc1,9.8%,-4.2%,5.0,-2.9%,0.4%,0.4
CC(C)c1ccc(NC(=O)CSc2ncnc3ccccc23)cc1,.,7.0%,.,.,.,.
COc1ccc(-c2c(C)c3cc(OS(=O)(=O)c4ccc(C)cc4)ccc3oc2=O)cc1OC,.,-4.3%,.,.,.,.
SMILES,Vif-A3F inh,ALOX12 inh,TRPML1 inh,Glioma ERSR ind,Vif-APOBEC3G blk,TRPML1 agonist
Cc1ccccc1OCCSC(C)C(=O)NC(C)(C)C (stereo not drawn),.,10.5%,.,.,.,.
COc1ccc2nc(N3C(=O)C(O)=C(C(=O)c4ccco4)C3c3ccc(OC)c(OC)c3)sc2c1 (stereo not drawn),-0.3%,39.8µM*,-11.8,-3.2%,1.4%,-0.7
CC(C)Oc1ccc(CNC(=S)Nc2ccccc2)cc1Cl,?,?,1.7,3.3%,0.4%,-1.4
COc1cc(C(=O)Nc2ccc3oc(-c4ccc(F)cc4)cc(=O)c3c2)cc(OC)c1OC,.,42.0%,.,.,.,.
NC(=S)NN=C1CCCCCCCCCC1,1.6%,44.7µM*,-10.4,-2.5%,-7.9%,0.0
Cn1c(-c2ccccc2)cnc1NCc1ccccc1,-17.1%,?,0.8,2.0%,-13.8%,-0.7
COC(=O)c1ccc(Cl)c(Cl)c1,.,-21.1%,.,.,.,.
CCCCn1cnc2c1c(=O)n(CC(=O)Nc1cccc(Cl)c1)c(=O)n2CCC,.,-61.0%,.,.,.,.
COc1ccc(C2COc3cc(O)ccc3C2)c(OC)c1O (stereo not drawn),-3.0%,35.5µM*,.,-2.2%,?,.
C(=C\c1c[nH]c2ccccc12)/c1nccc2ccccc12,.,.,.,1.4%,8.91µM*,16.0
CCCCc1ccc(N/C=C/C(=O)c2ccc(OCC)cc2)cc1,.,0.3%,.,.,.,.
NC(=S)N/N=C/c1ccc(-c2cc(Cl)cc(Cl)c2)o1,.,39.8µM*,-5.6,-6.1%,-22.8%,0.2
Cc1nn(-c2ccc(C(C)C)cc2)c(C)c1[C@@H]1C=C[C@@H](NC(=S)NC2CCCCC2)C1,.,39.8µM*,.,.,.,.
S=C1NC2(CCCCC2)NN1c1ccccc1,-4.3%,?,22.1,0.8%,-10.1%,-0.4
CC(=O)Nc1ccc(C=NNc2ccc(S(=O)(=O)Nc3ccccc3C(=O)O)cc2[N+](=O)[O-])cc1,0.5%,?,11.8,-2.1%,9.1%,1.0
O=C(CNc1ccccc1C(=O)Nc1ccccc1)Nc1ccccc1C(=O)NC1CCCC1,.,-91.1%,.,.,.,.
c1cncc(-c2ccc3ncnc(NC4CCNCC4)c3c2)c1,.,-22.5%,.,-1.3%,.,.
O=C(N[C@@H]1CN(Cc2ccc3cc[nH]c3c2)C[C@H]1CO)c1ccccc1,.,28.2µM*,.,.,.,.
CC(C)NC(=O)c1nc(-c2ccc3[nH]ccc3c2)no1,.,-2.6%,.,.,.,.
CCCCNC(=O)c1cc(-c2ccc(OC)cc2OC)nc2ccccc12,.,44.1%,.,.,.,.
CC(c1nc(C2CC2)no1)N1CCC(c2ccnn2CCO)CC1 (stereo not drawn),.,25.1%,.,.,.,.
CC(=O)c1c(N2CCN(c3cccc(Cl)c3)CC2)nc(=S)n(-c2ccccc2)c1C,1.0%,35.5µM*,-5.3,-1.2%,2.6%,0.1
COc1ccc(N2C(=O)c3cccc4c(N(C)CCO)ccc(c34)C2=O)cc1,?,0.0%,3.2,-0.2%,?,?
OCCc1cn[nH]c1,.,24.0%,.,.,.,.

# Bioassay records as filed in PubChem.
